# PubChem BioAssay AID1825 (The Scripps Research Institute Molecular Screening Center, 2009)
# Out of some 290,000 compounds screened, about 2,300 (0.79%) were called active. Cut-off read from the data, not from the text of the source: active = inhibition above about 22%; inactive = the rest. Many of the other results were omitted from the sample, so actives are more common in it than they were.
# Experiment: cytotoxicity in IEC-6 intestinal epithelial cells, primary screen, cytotoxicity control for KLF5 inhibitor project, cell-based, luminescence (AID 1825);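 note: 0% = plate median of test compound wells and 100% = cytotoxic reference compound wells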
# Details: IEC-6 cytotoxicity, luminescence viability; at 5 µM; hits give high values
row,SMILES,inhibition
1,Cc1cccc(OCc2ccc(C(=O)Nc3ccc(F)cc3)cc2)c1,0.7% (inactive)
2,C=CCC1(CC=C)CCCN1C(=O)c1cc(COc2ccc(-n3cncn3)cc2)on1,22.6% (active)
3,CSc1nc(N(C)NC(=O)c2cccc(C)c2)c2ccccc2n1,94.6% (active)
4,COc1ccc(/C=C(\C#N)c2c[nH]c3ccccc23)cc1,86.1% (active)
5,CCCC1=Nc2cc(C(=O)NCCN3CCCC3)ccc2Sc2ccccc21,-2.7% (inactive)
6,Cc1ccc(C)c(NC(=O)C2Cc3ccccc3CN2C(=O)OCc2ccccc2)c1 (stereo not drawn),-6.3% (inactive)
7,CC(C)C(=O)Nc1c2c(nn1-c1ccccc1)CSC2,-4.2% (inactive)
8,O=C(NCCCN1CCOCC1)c1cc(-c2cccc(O)c2)on1,-0.6% (inactive)
9,CN(C)c1ccc(/C=N\S(=O)(=O)c2ccccc2)cc1,-2.3% (inactive)
10,COc1ccc(NC(=O)/C(Cl)=C(/Cl)S(=O)Cc2ccc(C)cc2)cn1 (stereo not drawn),99.6% (active)
11,CCCCN(CCCC)CCCNC(=O)CN1C(=O)COc2ccc(S(=O)(=O)N3CCC(C)CC3)cc21,7.2% (inactive)
12,C=CCc1ccccc1OCC(=O)N/N=C/c1ccccc1OCC,1.4% (inactive)
13,CN(CC(=O)O)S(=O)(=O)c1ccc2oc3ccccc3c2c1,-1.3% (inactive)
14,Cc1nn(CCCC(=O)NCc2ccccc2Cl)c(=O)c2nccn12,-5.6% (inactive)
15,CCOc1ccc(NC(=O)CCC(=O)NNC(=O)NC2CCCCC2)cc1,-7.2% (inactive)
16,Cc1ccc(NS(=O)(=O)c2ccc(F)cc2)nc1,1.3% (inactive)
17,CCN1/C(=C/c2ccc3ccc(C)cc3[n+]2CC)Sc2ccccc21,33.6% (active)
18,COc1cc(/C=C(\C#N)c2nc3ccccc3[nH]2)ccc1O,2% (inactive)
19,CCOc1ncccc1C(=O)NCCc1ccc(OC)cc1,22% (active)
20,COc1cc(C(=O)OC2CCOC2=O)c([N+](=O)[O-])cc1OC (stereo not drawn),-4% (inactive)
21,COCCOC(=O)c1[nH]c2c(c1C)C(=O)CC(c1ccc(OC)cc1)C2 (stereo not drawn),2.6% (inactive)
22,CC(C)=CCN1CCN(Cc2cc3ccccc3[nH]2)CC1CCO (stereo not drawn),1.5% (inactive)
23,Cc1ccc(S(=O)(=O)CC(=O)Nc2nnc(C)s2)cc1,-1.2% (inactive)
24,Cc1cc(C)nc(S/C=C/C(=O)c2ccccc2)n1,31.5% (active)
25,CC1CN(C(=S)Nc2ccccc2F)CC(C)O1 (stereo not drawn),1.8% (inactive)

row,SMILES,inhibition
1,COc1ccc(CN2CCC(n3nccc3NC(=O)CCCc3ccccc3)CC2)cc1C,2.8% (inactive)
2,CC(=O)Nc1ccc(Nc2c3ccccc3nc3ccccc23)cc1,95.3% (active)
3,O=C(CCN1C(=O)C2C3C=CC(C3)C2C1=O)Nc1ccccc1F (stereo not drawn),-2.4% (inactive)
4,COC(=O)c1ccc(NC(=O)CSc2nncn2-c2cccnc2)cc1,0.4% (inactive)
5,CC[n+]1cc(C)ccc1/C=C/c1ccc(N(C)C)cc1,38.6% (active)
6,COc1ccc2oc(=O)cc(-c3cc4ccccc4o3)c2c1,2.8% (inactive)
7,Cc1cccc(NC(=O)c2nc(S(=O)(=O)Cc3ccccc3)ncc2Cl)c1,88.2% (active)
8,Cc1nnc(NC(=O)Nc2ccc(Cl)c(Cl)c2)s1,4.3% (inactive)
9,Oc1cccc(/C=N/Nc2ccc(Cl)nn2)c1O,99.5% (active)
10,Cc1cc(N/N=C\c2ccc(Br)cc2)nc(-n2nc(C)cc2C)n1,-0.5% (inactive)
11,Fc1ccc(-n2c(Cc3ccccc3)nnc2SCc2nc(-c3ccc(Cl)cc3)no2)cc1,-0.4% (inactive)
12,O=c1c2c(-c3ccccc3)ccnc2[nH]n1-c1ccccc1,-0.7% (inactive)
13,COc1ccccc1-c1nnc(SCC(=O)Nc2ccccc2)o1,-0.6% (inactive)
14,COc1ccc(CNC(=O)C(C)n2nc(C)c3c(C)n(-c4ccccc4)nc3c2=O)c(OC)c1 (stereo not drawn),0.3% (inactive)
15,CCCC(=O)Nc1nc2ccc(NC(=O)c3cccnc3)cc2s1,30.2% (active)
16,Cc1cccc(C(=O)Nc2ccc(C(=O)N/N=C/c3cccc(C)n3)cc2)c1,1.5% (inactive)
17,CC(=O)Nc1c2c(nn1-c1ccc(C)cc1C)CS(=O)C2 (stereo not drawn),-0.7% (inactive)
18,CCCc1c(C(=O)N/N=C(\C)CCc2ccc(OC)cc2)nnn1-c1nonc1N,1.1% (inactive)
19,O=C(NCCOc1cccnc1)c1ccc(OC2CCN(Cc3ccccn3)CC2)cc1,99.8% (active)
20,CCOc1cc(/C=C/c2nc3ccccc3c(=O)[nH]2)cc(Br)c1OC,48.7% (active)
21,Cc1ccc(-c2cc(=O)c3ccc(F)cc3[nH]2)cc1,-6.3% (inactive)
22,CCOc1ccccc1N1CCN(C(=O)c2ccc3[nH]c(C)c(C)c3c2)CC1,36.2% (active)
23,COc1ccc(N2C(=O)C(Cc3ccccc3)NC2=S)cc1 (stereo not drawn),3.8% (inactive)
24,O=C(N/N=C/c1c[nH]c2ccccc12)c1cc2ccccc2o1,12.6% (inactive)
25,O=C(NCCc1ccccn1)c1cccnc1Oc1ccc(Cl)cc1,5% (inactive)

row,SMILES,inhibition
1,CC(C)c1ccc(/C=C2\NC(=O)NC2=O)cc1,-2.7% (inactive)
2,COc1ccc(-c2csc(NC3OC(=O)c4ccccc43)n2)cc1 (stereo not drawn),18.7% (inactive)
3,CCC(Cc1ccccc1)NS(=O)(=O)c1ccc2c(c1)NC(=O)CS2 (stereo not drawn),2.9% (inactive)
4,COc1ccc(C(=O)Nc2cc(C)c(NC(=O)c3ccccc3OC)cn2)cc1,-2.8% (inactive)
5,Cc1cccc(NC(=O)c2ccc([N+](=O)[O-])o2)c1,66.2% (active)
6,COc1cccc(-c2cc(C(=O)N3CCN(c4ccccc4OC)CC3)no2)c1,12.1% (inactive)
7,COc1ccccc1N1CCN(S(=O)(=O)c2ccc3c(c2)NC(=O)CS3)CC1,2.9% (inactive)
8,CCOC(=O)C1CCN(C(=O)/C=C/c2cc(OC)c(OC)c(OC)c2)CC1,-2.6% (inactive)
9,Cc1ccc(-c2cc(=O)c3ccc(Cl)cc3[nH]2)cc1,0.6% (inactive)
10,COc1ccccc1/C=N\Nc1cc(C)nc(-n2nc(C)cc2C)n1,-10.1% (inactive)
11,CCN1CCN(CCNC(=O)c2ccc(/C=C3/Sc4ccccc4N(Cc4cccc(C)c4)C3=O)cc2)CC1,7.2% (inactive)
12,COc1ccc(NC(=O)c2cccc(Cl)c2)c[n+]1[O-],2.7% (inactive)
13,COc1ccccc1CNC(=O)C1CCN(S(=O)(=O)c2ccc3c(c2)CC(C)N3C(=O)C2CC2)CC1 (stereo not drawn),3.9% (inactive)
14,Cc1cccc(N2C(=O)c3cccnc3C2=O)c1,3.1% (inactive)
15,CC(=O)NC1=NN(C(C)=O)C(C)(c2ccc(C)cc2)S1 (stereo not drawn),-3.8% (inactive)
16,O=C(c1ccccc1F)N(Cc1ccccc1)Cc1ccccc1,-1.4% (inactive)
17,COc1ccc(Nc2nnc(C)c3ccccc23)cc1,-4% (inactive)
18,Cc1ccc(NS(=O)(=O)c2ccc(C(C)(C)C)cc2)cn1,-0.9% (inactive)
19,Cn1c(=O)c2c(nc(NCCc3ccccc3)n2Cc2ccccc2)n(C)c1=O,-1.8% (inactive)
20,CC1CCCN(S(=O)(=O)c2ccc(-c3ccc(=O)[nH]n3)o2)C1 (stereo not drawn),2.6% (inactive)
21,CCCCNC(=O)CCn1nc(-c2ccc(Cl)cc2)ccc1=O,-2.4% (inactive)
22,O=C(CN1CCCCCC1)Nc1ccc(Cl)cc1F,8.4% (inactive)
23,Cn1cc(CNC(=O)c2ccc(OC3CCN(Cc4ccccn4)CC3)cc2)cn1,5.4% (inactive)
24,Fc1ccc2[nH]c3c(N4CCN(Cc5ccc6c(c5)OCO6)CC4)ncnc3c2c1,19.7% (inactive)
25,COc1ccccc1N1CCN(C(=O)c2ccc(Cl)c(S(=O)(=O)N3CCCC3)c2)CC1,-2.9% (inactive)

row,SMILES,inhibition
1,COC(=O)C1=C(C)NC(=O)CC1c1ccccc1OC (stereo not drawn),-0.1% (inactive)
2,O=C(NC(Nc1nc2ccc([N+](=O)[O-])cc2s1)(C(F)(F)F)C(F)(F)F)c1ccccc1,28% (active)
3,CCc1ccc(CN(C)C(=O)C2CCC(=O)N(Cc3cccc(OC)c3)C2)nc1 (stereo not drawn),5.8% (inactive)
4,Cc1[nH]n(-c2ccccc2)c(=O)c1/C=N/NC(=O)c1ccoc1C,1.8% (inactive)
5,COc1ccc2cc(S(=O)(=O)Nc3ccccn3)ccc2c1,1.9% (inactive)
6,COc1ccc(S(=O)(=O)N(CC(=O)N/N=C/c2ccccc2C(=O)O)c2ccccc2OC)cc1,2.9% (inactive)
7,COc1ccc(/C=C/C(=O)Nc2ccc(C34CC5CC(CC(O)(C5)C3)C4)cc2)cc1OC,18.5% (inactive)
8,CCCC1=Nc2cc(C(=O)NCc3ccco3)ccc2Sc2ccccc21,62.9% (active)
9,CC(=O)Nc1ccc(Nc2ncnc3c2nnn3Cc2ccccc2Cl)cc1,1.1% (inactive)
10,CCCc1cc(=O)oc2c(C)c(OCC(=O)NCc3ccccn3)ccc12,-5.9% (inactive)
11,COc1ccccc1Nc1ncnc2c1oc1ccccc12,-0.2% (inactive)
12,Cc1nn(C(C)C(=O)NCCC2=CCCCC2)c(=O)c2nn(-c3ccccc3)c(C)c12 (stereo not drawn),-2.9% (inactive)
13,COc1ccccc1/C=C/C(=O)NC1CC2CCC1C2 (stereo not drawn),4.4% (inactive)
14,CCC(CC)C(=O)Nc1c2c(nn1-c1ccc(C)cc1)CS(=O)(=O)C2,-3% (inactive)
15,CN(C)CCNC(=O)c1[nH]nc2c1CCc1ccccc1-2,-3.9% (inactive)
16,CC(C)CC(=O)N1CCN(Cc2ccccc2Br)CC1,1.6% (inactive)
17,CC(C)[C@@H](C(=O)O)N(Cc1cccc(CN([C@H](C(=O)O)C(C)C)S(C)(=O)=O)c1)S(C)(=O)=O,-3.4% (inactive)
18,O=C(Nc1nnc(C2CC2)s1)c1ccccn1,27.4% (active)
19,Cc1ccc(C(=O)CCC(=O)N(C)CC(=O)Nc2c(Cl)cccc2Cl)cc1,1.7% (inactive)
20,CC(C)OC(=O)CN1C(=O)C(=O)c2ccccc21,24.8% (active)
21,CCCc1nc(NCc2ccc3c(c2)OCO3)c2nnn(Cc3ccccc3Cl)c2n1,0.3% (inactive)
22,CCOC(=O)c1csc(CCNC(=O)c2oc3c(Cl)cc(C)cc3c2C)n1,-2.4% (inactive)
23,Cc1cc(C(=O)N/N=C\C(Br)=C\c2ccccc2)c(C)o1,11.7% (inactive)
